# Experimental data as given in the supplement of paper PMC3334620.
# In all, about 33,000 sequences were measured (“E-score (-0.5 to 0.5)”: median about -0.016, highest 2% from about 0.32 on). The full list was thinned out, with the highest values kept by preference.
# Target: T1, Stp1 (UniProt B3LFK1)
# T1 sequence: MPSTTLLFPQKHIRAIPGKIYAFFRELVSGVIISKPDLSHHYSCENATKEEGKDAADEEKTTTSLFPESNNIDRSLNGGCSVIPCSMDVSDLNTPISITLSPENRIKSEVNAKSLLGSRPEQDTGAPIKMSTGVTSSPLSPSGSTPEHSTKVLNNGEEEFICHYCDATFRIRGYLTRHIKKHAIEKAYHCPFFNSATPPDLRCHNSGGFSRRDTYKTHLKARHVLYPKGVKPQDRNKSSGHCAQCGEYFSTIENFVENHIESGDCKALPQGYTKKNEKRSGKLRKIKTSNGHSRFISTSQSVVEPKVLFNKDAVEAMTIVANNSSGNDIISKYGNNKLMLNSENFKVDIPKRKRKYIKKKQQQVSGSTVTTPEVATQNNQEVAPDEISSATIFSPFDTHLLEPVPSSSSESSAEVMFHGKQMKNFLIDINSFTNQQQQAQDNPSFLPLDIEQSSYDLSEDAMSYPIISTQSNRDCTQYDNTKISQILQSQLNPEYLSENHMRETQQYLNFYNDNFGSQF
# Test: PBM E-score (8-mer binding enrichment) (E-score (-0.5 to 0.5)); higher = stronger / more preferred TF binding
# Details: protein concentration: 200 nM; construct: GST-full length
# Outline: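 The E-score, a modified Wilcoxon-Mann-Whitney statistic, was computed by the Universal PBM Analysis Suite for every ungapped eight-base word pooled with its reverse complement. Scans behind it were normalised with masliner after bound GST-tagged yeast transcription factors were detected with fluorescent anti-GST. The proteins, at about 100-200 nM, had been applied to universal all-10-mer Agilent arrays made double-stranded by primer extension.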
row,Sequence,PBM E-score
1,GTCAAATA,0.0762
2,CGCCGCTA,0.299
3,AGAGCCGC,0.44
4,CCATGCCC,-0.0806
5,CCCAAATA,-0.153
6,ACGCCTTC,0.204
7,ATATCGAG,0.123
8,ATACAGAC,-0.0347
9,CGGCAGCA,0.333
10,CGATTCCG,-0.0394
11,CCTGCCGC,0.226
12,GTCGACAA,-0.192
13,GAAGCGGA,-0.0314
14,GCCGCACC,0.449
15,GCCGTCCC,0.378
16,AATGCCGA,0.303
17,CGGCCTTC,0.322
18,ACGCCGAT,0.23
19,AAGGCACA,0.338
20,ACCCTAGA,-0.227
21,CCGTGCGA,0.415
22,AATGCGGC,0.435
23,CGCGCCGC,0.483
24,ACCGTTTA,0.168
25,GCTGGGTA,-0.175
26,AGGGAAAA,0.0119

row,Sequence,PBM E-score
1,CGGCGCAA,0.422
2,CCCGCAGC,-0.123
3,ACAGGGCT,-0.0531
4,ACGGCTTA,0.375
5,ATAGCAGC,-0.187
6,AAGCAGGA,-0.113
7,TCATGGCA,-0.00249
8,CCGCGCCA,0.252
9,AAACATTT,0.0291
10,GTCGCCGA,0.0933
11,CCCACGGG,-0.166
12,TCCCCAAA,-0.0405
13,CGTCACGA,0.0354
14,ATGATGCC,0.337
15,ACCTAGAT,-0.159
16,CGTGCCCA,0.235
17,CAGTCAAC,-0.139
18,GAGGCGGA,-0.00688
19,AACAGTAC,0.0276
20,CCGTGCCC,0.365
21,AGATTTCC,-0.00021
22,CGCCACAC,0.324
23,ACCTCGTA,-0.0684
24,AGGGCACT,0.239
25,CTCTGGGC,-0.215
26,ATGCTTGC,-0.24

row,Sequence,PBM E-score
1,CTGCCTGA,-0.0731
2,GGGCACGA,0.133
3,TGGACAAA,-0.0269
4,CCGCCGCG,0.437
5,TCCGTTCA,0.0192
6,AGGCGACG,0.209
7,CGGCTCCC,0.187
8,CACGGCTG,0.363
9,CGGGCATA,-0.155
10,CAGCCGTA,0.306
11,CCACGGCC,0.185
12,GTTCAAGA,0.0574
13,ACGTAGAT,-0.0617
14,CATACGGG,0.224
15,AGCCTTGA,-0.0777
16,CGCGCCTA,0.313
17,AAAGTCGA,-0.15
18,TACTCTAA,0.034
19,GCCGCGTA,0.465
20,GCGTGCCC,0.0203
21,CGCCGTTA,0.381
22,CTCGAAAC,0.113
23,AAGGGATA,-0.00219
24,TAGCCGAA,0.00682
25,AAGGCGGC,0.319
26,AAATGTCT,-0.057

row,Sequence,PBM E-score
1,CAGCTTGA,-0.0612
2,AACGCCGA,0.292
3,AGTTTATA,0.153
4,CATGGTCA,0.103
5,ACATGGCT,-0.137
6,CAGTCTCC,-0.209
7,ATCGGCGG,0.262
8,AGCGGCCT,0.0372
9,TCGCGACA,-0.0531
10,ACGGCAAC,0.455
11,GCGGCCCC,0.176
12,CCAAAGAA,0.068
13,AGGCGAAC,0.145
14,CGGCGACA,0.369
15,AACGCCTC,0.225
16,CAGCACGC,0.145
17,CCACACGA,-0.105
18,ATGCCTTA,0.236
19,ACTTAAAT,0.0505
20,AGTCGCCG,0.369
21,CGCCATAC,0.194
22,ACGGGGCT,-0.161
23,CGCCGCCA,0.154
24,AGTATATG,-0.0746
25,CGTCTTAG,0.0086
26,TGGGACAA,-0.23

row,Sequence,PBM E-score
1,CATACTTC,-0.12
2,ATGGCGGG,-0.132
3,CCCGCGCA,-0.0346
4,GCCGTCGC,0.351
5,GCCGCGGA,0.343
6,GGCACGAA,0.389
7,CACGGGCA,0.231
8,AAGCGGGA,-0.095
9,AGGCCGGG,-0.163
10,GGCGCCCA,0.311
11,GAAGCCGC,0.393
12,AATAAATG,0.219
13,ACATACGG,0.261
14,CAAGCCCA,-0.0787
15,ACCAAGTG,-0.0911
16,CCGGCGCG,0.298
17,GCGCCGAC,0.309
18,ACTCTCCC,-0.159
19,ACGCCGGG,-0.0857
20,CAGAGCTA,-0.171
21,CTTGCTTA,-0.203
22,GTTTCTCA,-0.115
23,ACATTCAC,-0.0143
24,CCCCGTTC,-0.235
25,GCGGCTCA,0.461
26,CGGCACCG,0.437

row,Sequence,PBM E-score
1,AGTAAGGC,0.163
2,AGTCTGGC,-0.207
3,ACAGGGGT,-0.338
4,AGACACAA,0.154
5,CCGCGCTA,0.289
6,AGACCAAT,-0.0691
7,CGGCGTGC,0.316
8,AAGAGCCA,0.103
9,ACACGCCG,0.351
10,AGGCGACA,0.197
11,ATAAGGCG,0.365
12,ATTCAAAC,0.11
13,CTGAGGTA,-0.0424
14,ACTTATCC,-0.0589
15,GATGCGGA,0.104
16,ATCCGTAG,0.112
17,GCCGAGGA,0.0308
18,AGTTTTGC,0.203
19,CCGACCAG,-0.144
20,CGCCATGC,0.226
21,ATGCCGAG,0.31
22,GTTCCATA,-0.164
23,ACCGGCAA,-0.0651
24,AAAGCGGG,-0.19
25,GGCGCGAA,0.37
26,CTCGGCAA,0.1

row,Sequence,PBM E-score
1,GCAGCGCA,-0.103
2,CGGCTTCC,0.211
3,AGCGGCGC,0.452
4,ATTGTGCG,0.161
5,CGCGGCTC,0.464
6,ACGCGTCT,-0.112
7,ACGCCGCT,0.423
8,AACTGCGG,0.173
9,ATCGGCGC,0.342
10,ACCGGCGC,0.3
11,CTCGCGCC,0.295
12,GCGGCTAC,0.305
13,TATGGCGA,0.0899
14,AAGAACCA,-0.0227
15,ACCGGCAG,-0.121
16,ACACCGTA,-0.0212
17,ATCCGGAT,-0.0475
18,AGCACGGA,0.114
19,GGCACCAC,0.324
20,CCAACCTA,-0.175
